# Assay results published in the supplement of paper PMC10849652.
# About 7,900 targets were measured; listed, in parts, are those with a hit and a random draw of the rest. About 0.6% of all pairs of compound and target were hits. A number with no mark means an inactive call.
# Experiments:
# Assay in all cases: log2 fold change, soluble protein after heating vs DMSO (PISA); higher = thermal stabilisation; K562 cells, 10 uM, 30 min; active = over 0.2 and 3.5 SD of the protein, either way, in both replicates (recomputed)
# [1] = compound: C1COCCN1CCN2C3=CC=CC=C3N=C2NC(=O)C4=CC(=CC=C4)[N+](=O)[O-] [IRAK-1-4 Inhibitor I]
# Procedure, shortened: (§1)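 K562 cells at 2×10^6 cells/mL were exposed to 10 μM compound for 30 min, then aliquots were heated for 3 min across 48°C-58°C, pooled, and extracted in PBS containing 0.5% NP-40 at 4°C. The supernatant after 21,000xg for 90 min was taken as soluble protein and measured by TMTpro 16plex LC-MS/MS with channel sums equalised. Thermal stability is reported relative to control samples, with values from duplicates. Fold changes are given on a log2 scale.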
# [2] = compound: CC(C)C1=C2N=C(C=C(N2N=C1)NCC3=CC=CC=C3)NCCCCCCN
# Procedure, shortened: as §1
# [3] = compound: CC(C)N(C[C@H]1O[C@@H](n2cnc3c(N)ncnc32)[C@H](O)[C@@H]1O)[C@H]1C[C@@H](CCc2nc3cc(C(C)(C)C)ccc3[nH]2)C1 [pinometostat]
# Procedure, shortened: as §1
# [4] = compound: CC1=C(C(CC(=O)N1)C2=CC=C(C=C2)C(F)(F)F)C(=O)NC3=C(C=C4C(=C3)C=NN4)F
# Procedure, shortened: as §1
# [5] = compound: CC1=C(C2=C(C=C1)C(=O)C3=CC=CC=C3N2CCCN)C
# Procedure, shortened: as §1
# [6] = compound: CC1=C(C=C(C=C1)NC(=O)C2=CC(=CC=C2)C(C)(C)C#N)NC3=CC4=C(C=C3)N=CN(C4=O)C
# Procedure, shortened: as §1
# [7] = compound: CC1=CC=C(C=C1)SC2=C3C=C(SC3=CN=C2)C(=O)N
# Procedure, shortened: as §1
# [8] = compound: CC1=NC(=CC=C1)C2=C(N=C(N2)C(C)(C)C)C3=CC4=NC=CN=C4C=C3
# Procedure, shortened: as §1
# [9] = compound: CCCS(=O)(=O)Nc1ccc(F)c(C(=O)c2c[nH]c3ncc(-c4ccc(Cl)cc4)cc23)c1F [vemurafenib]
# Procedure, shortened: as §1
# [10] = compound: CCCS(=O)(=O)Nc1ccc(F)c(C(=O)c2c[nH]c3ncc(Cl)cc23)c1F
# Procedure, shortened: as §1
# [11] = compound: CCCc1cc(C)[nH]c(=O)c1CNC(=O)c1cc(-c2ccnc(N3CCN(C)CC3)c2)cc2c1cnn2C(C)C
# Procedure, shortened: as §1
# [12] = compound: CCN(CC)Cc1ccc2cc(COC(=O)Nc3ccc(C(=O)NO)cc3)ccc2c1 [givinostat]
# Procedure, shortened: as §1
# [13] = compound: CC(=O)c1cnc2ccc(-c3cc(Cl)c(O)c(Cl)c3)nc2c1N[C@H]1CC[C@H](CN(C)C)CC1
# Procedure, shortened: as §1
# [14] = compound: CC(C)(C)Cn1c(N)nc2ccc(-c3[nH]c(C(C)(C)C)nc3-c3ccc(F)cc3)nc21 [ralimetinib]
# Procedure, shortened: as §1
# [15] = compound: CC(C)(O)CC(=O)NCCn1ccc2ncnc(Nc3ccc(Oc4cccc(C(F)(F)F)c4)c(Cl)c3)c21
# Procedure, shortened: as §1
# [16] = compound: CC(C)C[C@@H](C=O)NC(=O)[C@H](CC(C)C)NC(=O)[C@H](CC(C)C)NC(=O)OCc1ccccc1
# Procedure, shortened: as §1
# [17] = compound: CC1=C(C=C(C=C1)NC(=O)C2=CC(=CC=C2)N(C)C)NC(=O)C3=CC=C(C=C3)O
# Procedure, shortened: as §1
# [18] = compound: CCCCN(Cc1ccc(C(=O)NO)cc1)C(=O)Nc1ccccc1 [Nexturastat A]
# Procedure, shortened: as §1
# [19] = compound: CCN(CCCOc1ccc2c(Nc3cc(CC(=O)Nc4cccc(F)c4)[nH]n3)ncnc2c1)CCOP(=O)(O)O [barasertib]
# Procedure, shortened: as §1
# Chain of UniProt Q13286 (Q13286 whole entry, looked up): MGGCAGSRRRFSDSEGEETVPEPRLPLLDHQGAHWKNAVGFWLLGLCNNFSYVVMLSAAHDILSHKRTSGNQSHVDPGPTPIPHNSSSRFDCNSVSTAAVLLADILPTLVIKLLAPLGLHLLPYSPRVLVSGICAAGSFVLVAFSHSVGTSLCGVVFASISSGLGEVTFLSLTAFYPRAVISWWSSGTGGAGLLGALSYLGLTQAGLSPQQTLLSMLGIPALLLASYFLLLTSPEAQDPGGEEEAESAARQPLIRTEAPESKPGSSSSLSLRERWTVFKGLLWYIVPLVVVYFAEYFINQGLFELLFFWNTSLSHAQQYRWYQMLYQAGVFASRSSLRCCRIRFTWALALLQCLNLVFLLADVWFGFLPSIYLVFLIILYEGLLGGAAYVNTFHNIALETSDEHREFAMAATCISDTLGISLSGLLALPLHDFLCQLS
# Chain of UniProt Q9UK58 (Q9UK58 whole entry, looked up): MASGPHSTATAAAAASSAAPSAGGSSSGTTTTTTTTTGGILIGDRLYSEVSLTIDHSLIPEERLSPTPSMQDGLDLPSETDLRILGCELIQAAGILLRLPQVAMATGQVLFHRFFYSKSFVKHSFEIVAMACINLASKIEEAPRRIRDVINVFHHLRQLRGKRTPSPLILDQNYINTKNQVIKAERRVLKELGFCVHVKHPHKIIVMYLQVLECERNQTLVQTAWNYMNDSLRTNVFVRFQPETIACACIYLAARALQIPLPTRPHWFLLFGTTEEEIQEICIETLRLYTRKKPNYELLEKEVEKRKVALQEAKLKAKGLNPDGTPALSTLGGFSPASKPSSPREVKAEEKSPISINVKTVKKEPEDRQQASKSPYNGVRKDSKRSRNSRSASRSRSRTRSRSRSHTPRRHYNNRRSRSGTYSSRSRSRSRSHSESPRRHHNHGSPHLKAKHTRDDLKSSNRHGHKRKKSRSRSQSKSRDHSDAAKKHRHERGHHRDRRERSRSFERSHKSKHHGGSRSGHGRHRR
# Chain of UniProt Q14677 (Q14677 whole entry, looked up): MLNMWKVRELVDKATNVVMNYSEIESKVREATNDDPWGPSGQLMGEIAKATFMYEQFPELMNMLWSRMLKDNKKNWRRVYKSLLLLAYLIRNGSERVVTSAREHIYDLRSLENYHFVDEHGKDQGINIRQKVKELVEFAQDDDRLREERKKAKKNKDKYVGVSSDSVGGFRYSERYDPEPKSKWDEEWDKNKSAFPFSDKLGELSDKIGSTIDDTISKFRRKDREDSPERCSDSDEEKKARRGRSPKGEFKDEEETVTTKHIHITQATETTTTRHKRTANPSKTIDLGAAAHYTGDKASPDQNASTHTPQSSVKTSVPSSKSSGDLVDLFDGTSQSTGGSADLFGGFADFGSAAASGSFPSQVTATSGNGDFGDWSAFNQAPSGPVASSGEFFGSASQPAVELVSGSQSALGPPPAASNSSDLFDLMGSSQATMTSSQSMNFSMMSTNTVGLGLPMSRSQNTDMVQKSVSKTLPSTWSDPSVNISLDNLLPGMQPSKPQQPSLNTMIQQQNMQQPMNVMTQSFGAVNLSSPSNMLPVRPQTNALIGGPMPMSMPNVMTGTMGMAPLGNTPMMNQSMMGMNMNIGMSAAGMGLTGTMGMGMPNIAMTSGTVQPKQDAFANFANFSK
# Chain of UniProt Q9UJA2 (Q9UJA2 whole entry, looked up): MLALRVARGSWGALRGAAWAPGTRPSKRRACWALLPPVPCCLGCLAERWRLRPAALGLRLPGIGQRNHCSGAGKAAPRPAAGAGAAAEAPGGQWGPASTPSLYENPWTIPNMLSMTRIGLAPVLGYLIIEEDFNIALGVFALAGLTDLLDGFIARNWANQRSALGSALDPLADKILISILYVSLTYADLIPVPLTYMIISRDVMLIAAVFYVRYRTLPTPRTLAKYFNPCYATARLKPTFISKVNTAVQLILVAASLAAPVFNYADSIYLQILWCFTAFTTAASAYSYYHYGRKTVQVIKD
Target,log2 fold change [1],log2 fold change [2],log2 fold change [3],log2 fold change [4],log2 fold change [5],log2 fold change [6],log2 fold change [7],log2 fold change [8],log2 fold change [9],log2 fold change [10],log2 fold change [11],log2 fold change [12],log2 fold change [13],log2 fold change [14],log2 fold change [15],log2 fold change [16],log2 fold change [17],log2 fold change [18],log2 fold change [19]
CRLS1 (UniProt Q9UJA2),-0.03,0.036,-0.071,-0.032,-0.005,0.337 (active),0.064,-0.014,0.033,0.117,-0.074,-0.108,–,–,–,–,–,–,–
CCNL1 (UniProt Q9UK58),–,-0.188,–,–,–,–,–,–,–,–,-0.317,0.156,–,–,–,–,–,–,–
"CCDC187, A0A1W2PQX5",–,–,–,-0.11,–,–,–,–,–,–,–,–,-0.14,-0.237,0.201,0.001,-0.105,0.003,–
CLINT1 isoform 3 (UniProt Q14677),–,0.103,0.047,-0.002,0.022,-0.082,-0.094,-0.09,-0.049,-0.073,-0.019,-0.01,0.135,0.139,0.102,0.04,-0.001,0.122,-0.047
CLN3 (UniProt Q13286),0.106,-0.532 (active),-0.113,0.054,-0.147,–,-0.025,-0.093,0.147,-0.119,-0.09,0.02,–,-0.05,-0.011,-0.043,0.004,-0.039,-0.027
